# Source: PubChem BioAssay (NCI)
# About 79,000 compounds went through this panel and 15% of them were active in at least one assay; those are over-represented in the sample as a whole. A number with no mark means an inactive call. The source made the active and inactive calls. No stated cut-off is given here; in the data, active means growth inhibition above about 70%; inactive means the rest.
# Tests used:
# [1] = NCI Yeast Anticancer Drug Screen. Data for the wt1 strain (AID 149);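 further: 0% = growth of vehicle-treated wt1 cultures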; details: S. cerevisiae wt1 strain (SPY 50644) growth inhibition, active compounds read high
# Method in brief: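 The wt1 strain was treated with compounds, and growth was compared with vehicle-treated cultures to give inhibition.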
# [2] = NCI Yeast Anticancer Drug Screen. Data for the rad50EPP+ strain (AID 151);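 further: 0% = growth of vehicle-treated control cultures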; details: S. cerevisiae rad50 mutant strain, active compounds read high
# Method in brief: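 Genetically defined yeast (rad50EPP+, DNA damage repair alteration) is grown with compound, and inhibition of growth is expressed relative to vehicle-treated controls.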
# [3] = NCI Yeast Anticancer Drug Screen. Data for the mgt1 strain (AID 153); details: S. cerevisiae mgt1 mutant growth inhibition, active compounds read high
# Method in brief: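 In the mgt1 strain, test compounds were added and growth inhibition was determined relative to vehicle-treated controls.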
# [4] = NCI Yeast Anticancer Drug Screen. Data for the rad50 strain (AID 155);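 further: 0% = growth of vehicle-only cultures of the same strain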; details: S. cerevisiae rad50 strain growth inhibition, active compounds read high
# Method in brief: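 Cells are treated with compound, grown, and their growth is then scored against vehicle-only cultures of the same repair-deficient yeast strain.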
# [5] = NCI Yeast Anticancer Drug Screen. Data for the mec2-1 strain (AID 157); details: S. cerevisiae mec2-1 strain, active compounds read high
# Method in brief: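 Each compound was tested on mec2-1 yeast, a strain altered in DNA damage repair or cell cycle control. Growth inhibition is reported relative to vehicle.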
# [6] = NCI Yeast Anticancer Drug Screen. Data for the rad14 strain (AID 159);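 further: 0% = growth of vehicle-treated control cultures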; details: S. cerevisiae rad14 strain growth inhibition, active compounds read high
# Method in brief: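 Readout: yeast growth inhibition, referenced to vehicle-only cultures. Strain bears a defined alteration in DNA damage repair.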
# [7] = NCI Yeast Anticancer Drug Screen. Data for the sgs1 mgt1 strain (AID 161);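 further: 0% = growth of cultures given vehicle only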; details: S. cerevisiae sgs1 mgt1 strain, active compounds read high
# Method in brief: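 Inhibition of yeast growth, normalised to vehicle-treated controls, is reported for a strain bearing genetic alterations in DNA damage repair.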
# [8] = NCI Yeast Anticancer Drug Screen. Data for the CLN2oe strain (AID 163);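 further: 0% = growth of vehicle-only control cultures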; details: S. cerevisiae CLN2oe strain, active compounds read high
# Method in brief: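 First, the altered yeast strain was treated with each compound; second, its growth was measured; finally, inhibition was derived by comparison with vehicle controls.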
# [9] = NCI Yeast Anticancer Drug Screen. Data for the cln2 rad14 strain (AID 165);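 further: 0% = growth equal to vehicle treated cultures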; details: S. cerevisiae cln2 rad14 strain, active compounds read high
# Method in brief: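 Test compounds were added to cln2 rad14 yeast cultures; inhibition of growth was then determined by comparison with vehicle treatment.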
# [10] = NCI Yeast Anticancer Drug Screen. Data for the bub3 strain (AID 167); details: S. cerevisiae bub3 mutant strain, active compounds read high
# Method in brief: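 Part of a panel of yeast mutants defective in DNA damage repair or cell cycle regulation. Each strain is grown with compound, and inhibition is calculated relative to solvent-treated cultures.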
# [11] = NCI Yeast Anticancer Drug Screen. Data for the wt2 strain (AID 169);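 further: 0% = growth of vehicle-treated yeast cultures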; details: S. cerevisiae wt2 strain growth inhibition, active compounds read high
# Method in brief: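 The panel's yeast strains carry defined changes in DNA repair or cell cycle genes. Each strain is grown with compound, and growth loss is scored relative to vehicle.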
# [12] = NCI Yeast Anticancer Drug Screen. Data for the mlh1 strain (AID 171);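 further: 0% = growth of vehicle-treated control cultures of the same strain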; details: S. cerevisiae mlh1 strain growth inhibition, active compounds read high
# Method in brief: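 Inhibition values reflect reduced yeast growth in the presence of compound, referenced to vehicle controls, using a strain chosen for its alteration in DNA repair or cell cycle control.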
# [13] = NCI Yeast Anticancer Drug Screen. Data for the mlh1 rad18 strain (AID 175); details: S. cerevisiae mlh1 rad18 strain growth inhibition, active compounds read high
# Method in brief: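 Inhibition values reflect reduced growth of mutant yeast versus vehicle-treated controls following compound exposure; the mutations affect DNA damage repair.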
# [14] = NCI Yeast Anticancer Drug Screen. Data for the rad18 strain (AID 177); details: S. cerevisiae rad18 mutant growth inhibition, active compounds read high
# Method in brief: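 Steps: expose repair-mutant yeast to compound; measure growth; express as inhibition relative to vehicle control.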
# [15] = NCI Yeast Anticancer Drug Screen. Data for the rad52 strain (AID 147);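 further: 0% = growth of vehicle-treated control cultures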; details: S. cerevisiae rad52 mutant growth inhibition, active compounds read high
# Method in brief: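 Inhibition of yeast growth, referenced to vehicle controls, was the measured output for a strain with defective DNA damage repair.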
# [16] = NCI Yeast Anticancer Drug Screen. Data for the sgs1 strain (AID 173);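 further: 0% = growth of vehicle-only control cultures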; details: S. cerevisiae sgs1 mutant, active compounds read high
# Method in brief: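 Vehicle-treated cultures served as reference for growth inhibition of a yeast strain altered in DNA damage repair or cell cycle control after compound exposure.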
# [17] = at 5.0 µM (retest, dose inferred, filed as 0.5)
# [18] = at 50.0 µM (retest, dose inferred, filed as 5.0)
smiles,measurement,setting,value
COc1cc([C@@H]2c3cc4c(cc3C[C@@H]3COC(=O)C32)OCO4)cc(OC)c1O (stereo partly drawn),growth inhibition,[1]; at 1.2 µM,32%
same,growth inhibition,[1]; at 3.7 µM,34%
same,growth inhibition,[1]; at 11.0 µM,65%
same,growth inhibition,[1]; at 33.0 µM,86% (active)
same,growth inhibition,[1]; at 100.0 µM,93% (active)
same,growth inhibition,[2]; at 1.2 µM,-5%
same,growth inhibition,[2]; at 3.7 µM,-6%
same,growth inhibition,[2]; at 11.0 µM,-4%
same,growth inhibition,[2]; at 33.0 µM,-4%
same,growth inhibition,[2]; at 100.0 µM,-6%
same,growth inhibition,[3]; at 1.2 µM,29%
same,growth inhibition,[3]; at 3.7 µM,22%
same,growth inhibition,[3]; at 11.0 µM,53%
same,growth inhibition,[3]; at 33.0 µM,59%
same,growth inhibition,[3]; at 100.0 µM,93% (active)
same,growth inhibition,[4]; at 1.2 µM,53%
same,growth inhibition,[4]; at 3.7 µM,76% (active)
same,growth inhibition,[4]; [17],64%
same,growth inhibition,[4]; at 11.0 µM,94% (active)
same,growth inhibition,[4]; at 33.0 µM,96% (active)
same,growth inhibition,[4]; [18],96% (active)
same,growth inhibition,[4]; at 50.0 µM,97.1% (active)
same,growth inhibition,[4]; at 100.0 µM,97% (active)
same,growth inhibition,[5]; at 1.2 µM,1%
same,growth inhibition,[5]; at 3.7 µM,17%
same,growth inhibition,[5]; [17],3%
same,growth inhibition,[5]; at 11.0 µM,49%
same,growth inhibition,[5]; at 33.0 µM,92% (active)
same,growth inhibition,[5]; [18],46%
same,growth inhibition,[5]; at 50.0 µM,98.8% (active)
same,growth inhibition,[5]; at 100.0 µM,96% (active)
same,growth inhibition,[6]; at 1.2 µM,9%
same,growth inhibition,[6]; at 3.7 µM,8%
same,growth inhibition,[6]; at 11.0 µM,65%
same,growth inhibition,[6]; at 33.0 µM,75% (active)
same,growth inhibition,[6]; at 100.0 µM,93% (active)
same,growth inhibition,[7]; [17],5%
same,growth inhibition,[7]; [18],45%
same,growth inhibition,[7]; at 50.0 µM,78.3% (active)
same,growth inhibition,[8]; at 1.2 µM,-3%
same,growth inhibition,[8]; at 3.7 µM,0%
same,growth inhibition,[8]; at 11.0 µM,24%
same,growth inhibition,[8]; at 33.0 µM,58%
same,growth inhibition,[8]; at 100.0 µM,51%
same,growth inhibition,[9]; [17],9%
same,growth inhibition,[9]; [18],93% (active)
same,growth inhibition,[9]; at 50.0 µM,86.2% (active)
same,growth inhibition,[10]; at 1.2 µM,3%
same,growth inhibition,[10]; at 3.7 µM,5%
same,growth inhibition,[10]; [17],-36%
same,growth inhibition,[10]; at 11.0 µM,31%
same,growth inhibition,[10]; at 33.0 µM,50%
same,growth inhibition,[10]; [18],69%
same,growth inhibition,[10]; at 50.0 µM,89.5% (active)
same,growth inhibition,[10]; at 100.0 µM,36%
same,growth inhibition,[11]; at 1.2 µM,2%
same,growth inhibition,[11]; at 3.7 µM,10%
same,growth inhibition,[11]; at 11.0 µM,33%
same,growth inhibition,[11]; at 33.0 µM,77% (active)
same,growth inhibition,[11]; at 100.0 µM,88% (active)
same,growth inhibition,[12]; at 1.2 µM,9%
same,growth inhibition,[12]; at 3.7 µM,14%
same,growth inhibition,[12]; at 11.0 µM,66%
same,growth inhibition,[12]; at 33.0 µM,86% (active)
same,growth inhibition,[12]; at 100.0 µM,93% (active)
same,growth inhibition,[13]; [17],2%
same,growth inhibition,[13]; [18],68%
same,growth inhibition,[13]; at 50.0 µM,96.9% (active)
same,growth inhibition,[14]; at 1.2 µM,2%
same,growth inhibition,[14]; at 3.7 µM,10%
same,growth inhibition,[14]; at 11.0 µM,65%
same,growth inhibition,[14]; at 33.0 µM,86% (active)
same,growth inhibition,[14]; at 100.0 µM,93% (active)
CCOP(=S)(S)OCC.[Pd],growth inhibition,[15]; at 1.2 µM,5%
same,growth inhibition,[15]; at 3.7 µM,45%
same,growth inhibition,[15]; at 11.0 µM,75% (active)
same,growth inhibition,[15]; at 33.0 µM,82% (active)
same,growth inhibition,[15]; at 100.0 µM,80% (active)
same,growth inhibition,[2]; at 1.2 µM,0%
same,growth inhibition,[2]; at 3.7 µM,11%
same,growth inhibition,[2]; at 11.0 µM,24%
same,growth inhibition,[2]; at 33.0 µM,20%
same,growth inhibition,[2]; at 100.0 µM,8%
same,growth inhibition,[3]; at 1.2 µM,-2%
same,growth inhibition,[3]; at 3.7 µM,17%
same,growth inhibition,[3]; at 11.0 µM,68%
same,growth inhibition,[3]; at 33.0 µM,82% (active)
same,growth inhibition,[3]; at 100.0 µM,82% (active)
same,growth inhibition,[4]; at 1.2 µM,12%
same,growth inhibition,[4]; at 3.7 µM,57%
same,growth inhibition,[4]; [17],67%
same,growth inhibition,[4]; at 11.0 µM,95% (active)
same,growth inhibition,[4]; at 33.0 µM,91% (active)
same,growth inhibition,[4]; [18],32%
same,growth inhibition,[4]; at 50.0 µM,79.4% (active)
same,growth inhibition,[4]; at 100.0 µM,92% (active)
same,growth inhibition,[5]; at 1.2 µM,10%
same,growth inhibition,[5]; at 3.7 µM,67%
same,growth inhibition,[5]; [17],80% (active)
same,growth inhibition,[5]; at 11.0 µM,95% (active)
same,growth inhibition,[5]; at 33.0 µM,87% (active)
same,growth inhibition,[5]; [18],51%
same,growth inhibition,[5]; at 50.0 µM,67.9%
same,growth inhibition,[5]; at 100.0 µM,85% (active)
same,growth inhibition,[6]; at 1.2 µM,0%
same,growth inhibition,[6]; at 3.7 µM,17%
same,growth inhibition,[6]; at 11.0 µM,60%
same,growth inhibition,[6]; at 33.0 µM,75% (active)
same,growth inhibition,[6]; at 100.0 µM,75% (active)
same,growth inhibition,[7]; [17],57%
same,growth inhibition,[7]; [18],36%
same,growth inhibition,[7]; at 50.0 µM,76.1% (active)
same,growth inhibition,[8]; at 1.2 µM,-3%
same,growth inhibition,[8]; at 3.7 µM,20%
same,growth inhibition,[8]; at 11.0 µM,59%
same,growth inhibition,[8]; at 33.0 µM,76% (active)
same,growth inhibition,[8]; at 100.0 µM,77% (active)
same,growth inhibition,[9]; [17],23%
same,growth inhibition,[9]; [18],9%
same,growth inhibition,[9]; at 50.0 µM,76.5% (active)
same,growth inhibition,[10]; at 1.2 µM,6%
same,growth inhibition,[10]; at 3.7 µM,63%
same,growth inhibition,[10]; [17],84% (active)
same,growth inhibition,[10]; at 11.0 µM,94% (active)
same,growth inhibition,[10]; at 33.0 µM,90% (active)
same,growth inhibition,[10]; [18],86% (active)
same,growth inhibition,[10]; at 50.0 µM,80.9% (active)
same,growth inhibition,[10]; at 100.0 µM,83% (active)
same,growth inhibition,[11]; at 1.2 µM,-2%
same,growth inhibition,[11]; at 3.7 µM,59%
same,growth inhibition,[11]; at 11.0 µM,95% (active)
same,growth inhibition,[11]; at 33.0 µM,91% (active)
same,growth inhibition,[11]; at 100.0 µM,85% (active)
same,growth inhibition,[12]; at 1.2 µM,4%
same,growth inhibition,[12]; at 3.7 µM,56%
same,growth inhibition,[12]; at 11.0 µM,94% (active)
same,growth inhibition,[12]; at 33.0 µM,88% (active)
same,growth inhibition,[12]; at 100.0 µM,84% (active)
same,growth inhibition,[16]; at 1.2 µM,13%
same,growth inhibition,[16]; at 3.7 µM,77% (active)
same,growth inhibition,[16]; at 11.0 µM,95% (active)
same,growth inhibition,[16]; at 33.0 µM,93% (active)
same,growth inhibition,[16]; at 100.0 µM,88% (active)
same,growth inhibition,[14]; at 1.2 µM,15%
same,growth inhibition,[14]; at 3.7 µM,86% (active)
same,growth inhibition,[14]; at 11.0 µM,98% (active)
same,growth inhibition,[14]; at 33.0 µM,96% (active)
same,growth inhibition,[14]; at 100.0 µM,93% (active)
